Screens from PubChem BioAssay.
Most compounds without a hit are left out; they make up all but 1.6% or so of the library.
KCNQ2 pot: potentiators of rat KCNQ2 potassium channel. 310,000 compounds, 0.54% hits. CHO-K1 KCNQ2, FluxOR thallium flux fluorescence; active compounds read high. B-score at 10 µM;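 active means fluorescence ratio B-score at least 3 SD of library B-scores, with initial fluorescence B-score within 3 of them, cut at about 5.3 in these data; same plate scores as AID 2156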;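 further: B-score of peak minus minimum over baseline fluorescence ratio after K+ and Tl+ stimulus; positive B-score means potentiation of KCNQ2 with more thallium influx and brighter signal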
KCNQ2 block: KCNQ2 (rat) channel inhibition | O88943 | CHO-K1 KCNQ2, FluxOR thallium flux, 20 min; active compounds read low | B-score at 10 µM | 310,000 compounds, 1.1% hits;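 active means fluorescence ratio B-score at most minus 3 library SDs, with starting brightness B-score within 2 library SDs, cut at about -5.5 in these data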
* = called active by the depositor.

Results for O=C(NCc1ccccc1)C(=O)Nc1nc(C23CC4CC(CC(C4)C2)C3)cs1 ?
KCNQ2 pot: 5.5*; KCNQ2 block: inactive

What do the screens show for `NCCNc1ccc(C(=O)N2c3ccccc3Sc3ccccc32)cc1[N+](=O)[O-]`?
KCNQ2 pot: -8.1; KCNQ2 block: -8.1*

What do the screens show for `COc1cccc(CN2CCCC(C(=O)c3ccc4c(c3)OCO4)C2)c1O` (centres undefined)?
KCNQ2 block: inactive

What do the screens show for `COc1ccc(-c2cc(=O)oc3c(O)c(O)ccc23)cc1`?
KCNQ2 pot: 1.4; KCNQ2 block: inactive

What do the screens show for `Cc1cc(C)nc(OC(C(=O)O)C(OCc2ccccc2)(c2ccccc2)c2ccccc2)n1` (centres undefined)?
KCNQ2 pot: 0.82; KCNQ2 block: inactive

What do the screens show for `C/C(CC(=O)Nc1ccc(C)c(Cl)c1)=N\NC(=O)C1CCCCC1`?
KCNQ2 pot: 0.33; KCNQ2 block: inactive

How did COC1=C(Nc2ccccc2OC)C(=O)c2ccccc2C1=O do in these assays?
KCNQ2 block: inactive

What do the screens show for `O=C(CCCC(=O)OCC(Cl)=C(Cl)Cl)Nc1ccc(F)cc1`?
KCNQ2 pot: 9.2*; KCNQ2 block: inactive

Results for O=C(Cn1c(=O)n(CC(=O)NCc2ccccc2)c2ccccc21)NCc1ccccc1 ?
KCNQ2 block: inactive

Results for CC(C)(C)N1CC(c2nc3ccccc3n2CCOc2ccccc2)CC1=O (centres undefined) ?
KCNQ2 pot: 1.5; KCNQ2 block: inactive

Results for O=S(=O)(Nc1ncccn1)c1ccc(NC(=S)N2CCN(Cc3ccc(F)cc3Cl)CC2)cc1 ?
KCNQ2 block: inactive

What do the screens show for `O=C(N/N=C/c1ccc(-c2ccc(Br)cc2)o1)c1ccc2c(c1)OCO2`?
KCNQ2 block: inactive

How did CN1CCOc2ccc(S(=O)(=O)NCCc3ccc(Cl)cc3)cc21 do in these assays?
KCNQ2 pot: -6.7; KCNQ2 block: -6.7*

What do the screens show for `CSc1ccc(S(=O)(=O)NCC(=O)OCC(=O)NCc2cccs2)cc1[N+](=O)[O-]`?
KCNQ2 pot: 0.08; KCNQ2 block: inactive

What do the screens show for `CC(NC(=O)COc1ccc(Br)cc1)C1CCCO1` (centres undefined)?
KCNQ2 block: inactive

How did Cc1ccccc1OCc1nc2ccccc2c(=O)n1/N=C/c1cccc([N+](=O)[O-])c1 do in these assays?
KCNQ2 pot: -6.2; KCNQ2 block: -6.2*

Results for O=C(CCCCCN1C(=O)[C@@H]2Cc3ccccc3CN2C1=O)Nc1cccc(F)c1 ?
KCNQ2 pot: -5.8; KCNQ2 block: -5.8*

How did CC1=C(C(=O)OC2CCCCC2)C(c2cccc([N+](=O)[O-])c2)NC(=O)N1 (centres undefined) do in these assays?
KCNQ2 pot: 1.7; KCNQ2 block: inactive

Results for CC(C)(C)OC(=O)N1CCC[C@H]1c1nnc(SCc2ccccc2)o1 ?
KCNQ2 block: inactive

Results for CCOC(=O)CC1NCCc2c1[nH]c1ccc(OC)cc21 (centres undefined) ?
KCNQ2 pot: 0.45; KCNQ2 block: inactive

What do the screens show for `CCN(CC)S(=O)(=O)c1ccc(N2CCN(CCOc3ccc(OC)cc3)CC2)nc1`?
KCNQ2 pot: 1.2; KCNQ2 block: inactive

What do the screens show for `O=C(O)/C=C/c1ccc(S(=O)(=O)NCc2cccnc2)cc1`?
KCNQ2 pot: 1.9; KCNQ2 block: inactive

Results for O=[N+]([O-])c1ccc(Nc2ccccc2F)nc1 ?
KCNQ2 pot: 5.3*; KCNQ2 block: inactive

What do the screens show for `COc1ccc(-c2c[n+](CC(=O)c3ccccc3)c3n2CCCCC3)cc1`?
KCNQ2 block: inactive

What do the screens show for `O=c1c2cc(-c3ccccc3)sc2ncn1/N=C/c1ccco1`?
KCNQ2 pot: -5.9; KCNQ2 block: -5.9*

What do the screens show for `Cc1ccc(/C=N/NC(=O)c2nnn(-c3nonc3N)c2-c2ccc3c(c2)OCO3)s1`?
KCNQ2 pot: 0.58; KCNQ2 block: inactive

How did C=C1SC(=Nc2c(C)cccc2Cl)N(C(=O)c2sc3ccccc3c2Cl)C12CCCCC2 do in these assays?
KCNQ2 block: inactive

Results for COc1cc(-c2nnc(SC/C=C/c3ccccc3)n2N)cc(OC)c1OC ?
KCNQ2 pot: -5.9; KCNQ2 block: -5.9*

What do the screens show for `N#CCCN(C(=O)COc1ccc(Cl)cc1Cl)c1ccccc1`?
KCNQ2 block: inactive

How did CSc1n[nH]c(-c2sccc2OCc2ccc(C)cc2)n1 do in these assays?
KCNQ2 pot: -6.1; KCNQ2 block: -6.1*

Results for CC(=O)Oc1ccc(N(C(C)=O)S(=O)(=O)c2ccc3ccccc3c2)cc1 ?
KCNQ2 block: inactive

Results for CCOc1ccc(C(=O)CCN2CCCCCC2)cc1 ?
KCNQ2 pot: -6.6; KCNQ2 block: -6.6*

How did Cc1ccc(-c2nn(-c3ccccc3)cc2C(=O)NCC2CCCO2)cc1 (centres undefined) do in these assays?
KCNQ2 block: inactive
